Experimental data taken from PubChem BioAssay (NCI).
This is part of a sample that, as a whole, favours compounds with a hit. Of some 79,000 tested, about 15% had one in any assay. Values without a mark were called inactive. Calls of active or inactive are those of the source. No stated cut-off is given here; in the data, active means growth inhibition above about 70%; inactive means the rest.

Assay: NCI Yeast Anticancer Drug Screen. Data for the bub3 strain (AID 167)
Details: S. cerevisiae bub3 mutant strain, active compounds read high
Method: Growth inhibition of yeast strains with defined genetic alterations is measured as a screen for potential anti-cancer activity. Selected strains with alterations in DNA damage repair or cell cycle control were exposed to compounds and growth inhibition was measured relative to vehicle treated controls. The strain used in this assay is bub3

[1] = at 5.0 µM (retest, dose inferred, filed as 0.5)
[2] = at 50.0 µM (retest, dose inferred, filed as 5.0)

SMILES | growth inhibition [1] | growth inhibition [2] | growth inhibition (at 50.0 µM)
COc1ccc(Cc2nc3ccccc3s2)cc1OC | 51% | 99% (active) | 92.6% (active)
C[n+]1c2ccc(Cl)cc2nc2cc(-c3ccccc3)ccc21 | 54% | 98% (active) | 98.9% (active)
CCCCCc1[nH]nc(C(=O)OC)c1N=NN1CCOCC1 | 81% (active) | 99% (active) | 99.4% (active)
O=C(Nc1ccccc1-c1nn(CN2CCNCC2)c(=S)n(CN2CCNCC2)c1=O)C(F)(F)F | 1% | 0% | 8.65%
CC1=C(C(=O)Nc2cccc(Cl)c2)C(c2ccc([N+](=O)[O-])cc2)C(C(=O)Nc2cccc(Cl)c2)=C(C)N1 | 49% | 49% | 74.7% (active)
CN(NC(=O)c1cccs1)C1=NCCCN1 | 18% | 22% | 4.8%
CCN(CC)CCOc1c(I)cc(I)cc1I | 6% | 98% (active) | 84.8% (active)
CCOC1(c2ccccc2)c2ccccc2S(=O)(=O)N1C (configuration not stated) | 1% | 10% | 40.8%
COc1cccc(=O)cc1 | 3% | 85% (active) | 92.9% (active)
O=[N+]([O-])c1ccc(-c2nc(/C=N/N3CCCCC3)cs2)o1 | -1% | 3% | 15.2%
O=C(CCn1[nH]c(=O)c(Cl)c(Cl)c1=O)NNc1ccc([N+](=O)[O-])cc1[N+](=O)[O-] | 1% | 19% | 26.2%
CCc1cc2c(cc1O)CC[C@@H]1[C@@H]2CC[C@]2(C)[C@@H](O)CC[C@@H]12 | -39% | 98% (active) | 49.5%
Cc1nc2c(cnn2-c2ccccc2)c(=O)o1 | -65% | -73% | -0.85%
COc1ccc(C2SCC(=O)N2c2ccc(-c3ccc(-n4c(-c5ccccc5)nc5ccccc5c4=O)cc3)cc2)cc1 (configuration not stated) | 24% | 69% | 70.9% (active)
